# Compounds without any hit were thinned out: in the full panel of roughly 83,000, 20% have a hit.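 In brief: 96-well plates, 48 h treatment, single concentration, percent growth endpoint.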 A number with no mark means an inactive call. The source made the active and inactive calls.
# System: HCC-2998 colon
# Assay: NCI-60 one-dose screen, 48 h (100 = growth as untreated, 0 = no growth, -100 = all killed)
# Settings: 10 µM unless noted
# Protocol: Growth inhibition of the HCC-2998 human tumor cell line is measured as a screen for anti-cancer activity. Cells are grown in 96 well plates and exposed to the test compound for 48 hours. Compounds are tested at a single concentration, which is 10^-5 M for most compounds. The reported endpoint is percent growth (GI% or GIPRCNT), where numbers from 0 - 100% represent growth inhibition, and numbers from -100% - 0 represent cell death. For example, a value of 40 represents 60% growth inhibition. A value of 0 means no net growth occurred over the course of the experiment. A value of -40 indicates 40% of cells at the beginning of the experiment died by the end of the experiment. A value of -100 means all cells are dead at the end of the experiment.
# NCI-60 Human Tumor Cell Lines Screen was performed using the standard one-dose NCI protocol, which is described in more detail at https://dtp.cancer.gov/discovery_development/nci-60/default.htm.
# Compounds with GIPRCNT values below 10 were considered active. Activity score was based on GIPRCNT using the following formula: […]
# Score is 0 for GIPRCNT values of 100 or above, 50 for GIPRCNT values of 0, and 100 for GIPRCNT values of -100.
row,Structure (SMILES),growth
1,Cc1ccc2sc3c(c2c1)OC(N)=C(C#N)C3c1cccc(F)c1 (stereo not given),6.17% (active)
2,COCCNc1ccc2ncc(C#Cc3cncc(C(=O)Nc4ccc(CN5CCN(C)CC5)c(C(F)(F)F)c4)c3)n2n1,-23.6% (active)
3,O=C1[C@H]2Cc3c([nH]c4ccccc34)[C@@H](c3ccc(Cl)cc3)N2C(=O)CN1C1CCN(Cc2ccccc2)CC1,40.3%
4,CNC(=O)c1cc(Oc2ccc3nc(NC(=O)c4cc(N5CCOCC5)cc(C(F)(F)F)c4)sc3c2)ccn1,114%
5,CC1(C)[C@@H](O)CC[C@]2(C)[C@H]3CC[C@@H]4[C@H]5[C@H](C(=O)/C=C\c6ccccn6)CC[C@]5(O)CC[C@@]4(C)[C@]3(C)CC[C@@H]12,52%
6,Cc1c(F)cc(C(N)=O)cc1NCC(=O)Nc1ccc([N+](=O)[O-])cc1,105%
7,N#Cc1cccc(NC(=O)c2cc(-c3ccc(F)cc3F)ccc2O)c1,22.7%
8,Cc1cccc2c3c(sc12)C(c1ccc(F)cc1)C(C#N)=C(/N=C/c1ccc(Cl)cc1)O3 (stereo not given),5.44% (active)
9,COc1ccc(/C=N/NC(=O)c2cn(C3CC3)c3c(OC)c(N4CC5CCCNC5C4)c(F)cc3c2=O)cc1 (stereo not given),95.4%
10,O=C(O)c1ccc(-n2cc(CNc3cc(F)c(F)c(F)c3)c(-c3cccc(F)c3)n2)cc1,87.5%
11,CCOc1ccccc1NC1=C(Cl)C(=O)c2nc(C)ccc2C1=O,20.3%
12,CC[C@H](CO)Nc1ccc2ncc(C#Cc3cncc(C(=O)Nc4ccc(CN5CCN(C)CC5)c(C(F)(F)F)c4)c3)n2n1,-59.4% (active)
13,O=C(CSc1nc2ccccc2c(=O)n1-c1ccc(Cl)cc1)N/N=C/c1ccc(N2CCCCC2)cc1,118%
14,C=C(C=O)[C@@H]1CC[C@]2(CO)CC[C@]3(C)[C@H](CC[C@@H]4[C@@]5(C)CCCNC(C)(C)[C@@H]5CC[C@]43C)[C@@H]12,-65.7% (active)
15,O=C(CCn1cc[n+](CC(=O)c2ccc(-c3ccccc3)cc2)c1)Nc1cccc2cccnc12,68.4%
16,CCn1c2ccccc2c2cc(-n3nncc3-c3ccccc3)ccc21,15.2%
17,Cc1ccc(NC(=O)c2ccc(CN3CCOCC3)c(C(F)(F)F)c2)cc1Oc1ccc(-c2[nH]nc3ncnc(N)c23)cc1,75.2%
18,COc1cccc2c1CN(C(=O)c1ccc(O)c(C(=O)N3Cc4ccc(OCCC[P+](c5ccccc5)(c5ccccc5)c5ccccc5)cc4C3)c1)C2,47.9%
19,CCN1CCN(Cc2cn(-c3ccc(S(N)(=O)=O)cc3)nn2)CC1,106%
20,CCn1c(SCC(=O)Nc2cccc(C(=O)/C=C/c3ccc(C)cc3)c2)nc2ccccc2c1=O,78.7%

row,Structure (SMILES),growth
1,NC(N)=Nc1ccc(Oc2cccc(NC(N)=Nc3ccc(Cl)c(C(F)(F)F)c3)c2)cn1,62.6%
2,COc1cc(-c2nn(C(C)(C)C)cc2-c2ccnc(NCCCNS(=O)(=O)c3ccc(F)cc3)n2)ccc1Cl,108%
3,O=S(=O)(Nc1ccc2c(c1)OCO2)c1ccc(-c2cnc(C3CC3)o2)cc1,73.5%
4,CC(C)(C)n1nnnc1C(Nc1cccc2c1OCO2)c1cc2cccc3ccc4cccc1c4c32 (stereo not given),98.7%
5,COc1ccc(Cn2cc3c(c2-c2cc(OC)c(OC)c(OC)c2)CCc2c(CN4CCOCC4)noc2-3)cc1,21.3%
6,N/C(=N\C(N)=N\c1nc2ccccc2s1)c1ccc2ccccc2c1,116%
7,O=C1Nc2ccccc2/C1=C/c1ccc(CO)n1-c1ccc(Cl)cc1,78.3%
8,Cc1ccc(NC(=O)c2ccc(CN3CCN(C)CC3)cc2)cc1Oc1ccc(-c2[nH]nc3ncnc(N)c23)cc1,124%
9,CNC(=O)c1cc(-c2ccc(NC(=S)Nc3cc(C(F)(F)F)cc(C(F)(F)F)c3)cc2)nc2cccnc12,122%
10,O=c1[nH]c(Sc2sc3ccc(Cl)cc3c2CBr)nc(=S)[nH]1,48.5%
11,NC(N)=Nc1ccc(Oc2cccc(NC(N)=Nc3ccc(Br)c(C(F)(F)F)c3)c2)cc1,50.8%
12,COc1cc(-c2nn(C(C)(C)C)cc2-c2ccnc(NCCCNS(=O)(=O)c3ccc(Cl)cc3)n2)ccc1Cl,108%
13,COc1ccc(/C=C/C(=O)c2cc(S(N)(=O)=O)c(OC)cc2OC)cc1,83.2%
14,CCCn1cnc2c(c1=N)C(c1ccc(F)cc1)c1sc3c(CC)cccc3c1O2 (stereo not given),24.2%
15,C#C[C@]1(O)CC[C@H]2[C@@H]3CC=C4c5sc(-c6ccc7c(c6)OCO7)nc5CC[C@]4(C)[C@H]3CC[C@@]21C,34%
16,CCNC(=O)N1CCc2cc(OC)c(OCCc3ccc(OC)cc3)cc2C1c1ccc(OC)cc1C (stereo not given),19.5%
17,CS(=O)(=O)c1ccc(-n2cc(/C=N/O)c(-c3ccccc3)n2)cc1,95.4%
18,O=C(CSc1nnc(-c2ccc(Cl)cc2)n1-c1ccccc1)Nc1cccc(Cl)c1,83.8%
19,NS(=O)(=O)c1ccc(Nc2nc(Nc3ccccc3)nc3nnc(SCC(=O)NC4CCCCC4)n23)cc1,109%
20,COc1cc(/C=C2\C(=O)Nc3ccccc32)ccc1OCc1ccc(Cl)cc1,123%
